Experimental data as given in PubChem BioAssay (NCI).
This is part of a sample that, as a whole, favours compounds with a hit. Of some 83,000 tested, about 20% had one in any assay.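 Percent growth is the endpoint: 0 to 100 indicates growth inhibition (40 means 60% inhibition), 0 means no net growth, and negative values indicate cell death.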 Calls of active or inactive are those of the source. The calls were made as follows: active = growth percent below 10; inactive = the rest.

What was measured:
Test in all cases: NCI-60 one-dose screen, 48 h (100 = growth as untreated, 0 = no growth, -100 = all killed)
[1] = test system: BT-549 breast; conditions: 10 µM unless noted
[2] = test system: MDA-MB-435 melanoma; conditions: 10 µM unless noted
[3] = test system: SW-620 colon; conditions: 10 µM unless noted
[4] = test system: MCF7 breast; conditions: 10 µM
[5] = test system: HCT-116 colon; conditions: 10 µM unless noted
[6] = test system: HCC-2998 colon; conditions: 10 µM unless noted
[7] = test system: KM12 colon; conditions: 10 µM unless noted

Measured: growth

CNC(=O)c1cc(Oc2ccc(CC(=O)Nc3cc(C(C)(C)C)cn3C)cc2)ccn1
inactive: [1] 63.9% | [2] 66.2% | [3] 105% | [4] 50.1% | [5] 54.3% | [6] 103% | [7] 86.3%

COC(=O)/C(CCC=C(C)C)=C1\[C@@H](OC(C)=O)C[C@@]2(C)[C@H]1C[C@@H](O)[C@H]1[C@@]3(C)CC[C@H](NCc4ccccc4)[C@@H](C)[C@@H]3CC[C@@]12C
inactive: [1] 76.2% | [2] 75.7% | [3] 63.5% | [4] 49.5% | [5] 20.2% | [6] 72.8% | [7] 72.9%

COc1c2ccoc2c(/C=C/C=O)c2oc(-c3ccccc3)cc(=O)c12
active: [5] -56.6%
inactive: [1] 41.2% | [2] 64.6% | [3] 10% | [4] 31.5% | [6] 104% | [7] 91.4%

CCOC(=O)CSc1c(-c2ccccc2)c2cc(Cl)ccc2[nH]c1=O
inactive: [1] 103% | [2] 99.8% | [3] 102% | [4] 93.3% | [5] 92.1% | [6] 103% | [7] 98.1%

O=C(/C=C/c1ccc(C(F)(F)F)cc1)c1ccc(Nc2nc(NCCO)nc(Nc3ccc(Cl)cc3)n2)cc1
active: [3] 0.404% | [4] -43.1% | [5] -85.6% | [6] -30.2% | [7] -51.2%
inactive: [1] 57.9% | [2] 47.7%

CN1CCN(Cc2ccc(NC(=O)c3cncc(C#Cc4nc(N)nc5[nH]ncc45)c3)cc2C(F)(F)F)CC1
inactive: [1] 82.9% | [2] 81.5% | [3] 28% | [4] 69.1% | [5] 49.1% | [6] 133% | [7] 81.9%

C[C@@H](C(=O)NCCCC#Cc1cnc(Nc2ccc(C#N)cc2)nc1NC1CC1)N(C)C(=O)/C=C/CN(C)C
inactive: [1] 32.3% | [2] 24.5% | [3] 42.1% | [4] 17.3% | [5] 27.7% | [6] 64.5% | [7] 17.7%

Cc1cc2c(c(C)c1Cl)C(=O)/C(=C/c1ccco1)O2
inactive: [1] 103% | [2] 100% | [3] 108% | [4] 24.7% | [5] 98.7% | [6] 97.6% | [7] 75.9%

Oc1c(C(Nc2ccccn2)c2cccc(Oc3ccccc3)c2)ccc2cccnc12 (stereo not drawn)
active: [1] -74.5% | [2] -90.1% | [3] -88% | [4] -83% | [5] -85.3% | [6] -84.5% | [7] -89.9%

COc1nccc2cc3c(=O)n4c(cc5ccccc54)c(=O)n3c12
inactive: [1] 104% | [2] 110% | [3] 101% | [4] 49.1% | [5] 104% | [6] 104% | [7] 103%

c1ccc(CNc2nc(Nc3ccccc3)nc3ccccc23)cc1
inactive: [1] 89.2% | [2] 11.7% | [3] 56.1% | [4] 56.9% | [5] 58.2% | [6] 37.2% | [7] 71.8%

CC1=C(C(=O)OCC2CCN(C(=O)OC(C)(C)C)CC2)[C@H](c2cccc(C#N)c2)C2=C(CC(C)(C)CC2=O)N1
inactive: [1] 65% | [2] 50.3% | [3] 37.2% | [4] 40.8% | [5] 26.9% | [6] 70.8% | [7] 42.4%

COc1ccc(CCN2C(=O)CCSC2=S)cc1OC
active: [7] 5.07%
inactive: [1] 114% | [2] 96.2% | [3] 87.6% | [4] 28% | [5] 103% | [6] 102%

COC(=O)/C(CCC=C(C)C)=C1\[C@@H](OC(C)=O)C[C@@]2(C)[C@H]1C[C@@H](O)[C@H]1[C@@]3(C)CC[C@H](NC(=O)c4cnccn4)[C@@H](C)[C@@H]3CC[C@@]12C
inactive: [1] 100% | [2] 103% | [3] 104% | [4] 96% | [5] 93.1% | [6] 104% | [7] 102%

O=C(O)CCC(=O)c1ccc(C2CCCCCC2)cc1
inactive: [1] 94.9% | [2] 105% | [3] 107% | [4] 96.6% | [5] 98.5% | [6] 108% | [7] 105%

Nc1ccc(C2c3ccccc3Oc3ccccc32)cc1
inactive: [1] 109% | [2] 104% | [3] 101% | [4] 104% | [5] 97.8% | [6] 117% | [7] 103%

COc1ccc(-c2nc(-c3ccccn3)c(-c3ccccn3)n2CC(C)C)cc1OC1CCCC1
active: [7] 8.2%
inactive: [1] 38.5% | [2] 26.9% | [3] 21.9% | [4] 10.8% | [5] 14.7% | [6] 24.4%

O=C1/C(=C/c2cccc(O)c2)COc2ccc(O)cc21
inactive: [1] 98.1% | [2] 60.3% | [4] 14% | [5] 10.1% | [6] 103% | [7] 20.9%
active: [3] 9.65%

O=C1CCC(N2C(=O)c3cccc(NCCCCCCOc4ccc(Nc5nccc(Nc6ccccc6)n5)cc4)c3C2=O)C(=O)N1 (stereo not drawn)
inactive: [1] 65.1% | [2] 75.9% | [3] 91% | [4] 66.8% | [5] 77.6% | [6] 98.4% | [7] 88.5%

O=C1Nc2ccccc2/C1=C/c1cccs1
inactive: [1] 88.5% | [2] 104% | [3] 98.3% | [4] 60.8% | [5] 99.9% | [6] 91.4% | [7] 77.1%

Cc1ccc2cccc(Oc3ccc(Nc4ncnc5onc(-c6ccccc6)c45)cc3)c2n1
inactive: [1] 93.3% | [2] 79.9% | [3] 87% | [4] 79.5% | [5] 58.5% | [6] 100% | [7] 63.8%

O=C(NC1CCN(Cc2ccccc2)CC1)c1cc(C(=O)NC2CCN(Cc3ccccc3)CC2)cc(C(=O)NC2CCN(Cc3ccccc3)CC2)c1
inactive: [1] 70.5% | [2] 70.4% | [3] 84.6% | [4] 57.3% | [5] 66.1% | [6] 107% | [7] 90.8%

CCOC(=O)c1sc(-c2ccc(OS(=O)(=O)c3cccs3)c(C=O)c2)nc1C
active: [1] -7.24% | [2] -15.1% | [3] 8.51% | [4] -21.7% | [5] 2.95% | [7] 0.602%
inactive: [6] 46.4%

CCOC(=O)c1cc2c(n1Cc1cc(OC)c(OC)c(OC)c1)-c1oncc1CCC2
inactive: [1] 31.9% | [3] 21.5% | [6] 17.2% | [7] 28.4%
active: [2] -53.9% | [4] 7.45% | [5] 8.98%

CCCCC1CCc2cccc3c(SCC(=O)N(C)c4ccc(Cl)cc4)cc[n+]1c23 (stereo not drawn)
inactive: [1] 115% | [2] 103% | [3] 106% | [4] 99.1% | [5] 102% | [6] 114% | [7] 108%

CCOC(=O)c1sc(-c2ccc(OS(=O)(=O)c3ccccc3[N+](=O)[O-])c(C=O)c2)nc1C
inactive: [1] 47.7% | [2] 78.4% | [3] 36.8% | [4] 20.8% | [5] 13.6% | [6] 111% | [7] 96.2%

O=S(=O)(Nc1ncccn1)c1ccc(NC2Nc3nc4ccccc4nc3S2)cc1 (stereo not drawn)
inactive: [1] 95.9% | [2] 98.3% | [3] 99.3% | [4] 98.8% | [5] 101% | [6] 108% | [7] 106%

c1ccc2c(c1)oc1cc3sccc3nc12
inactive: [1] 89.5% | [2] 99.7% | [3] 96.6% | [4] 99.8% | [5] 96.7% | [6] 118% | [7] 108%

COc1ccc(/C=C2\NC(=O)NC2=O)cc1O
inactive: [1] 94.1% | [2] 94.7% | [3] 109% | [4] 100% | [5] 89.3% | [6] 107% | [7] 102%

CCC1=C[C@@H]2CN(C1)Cc1c([nH]c3ccccc13)[C@@](C(=O)OC)(c1cc3c(cc1OC)N(C)[C@H]1[C@@](O)(C(=O)OC)[C@H](OC(C)=O)[C@]4(CC)[C@@H]5C[C@@H]5CN5CC[C@]31[C@@H]54)C2
active: [2] -57.7% | [4] 3.46% | [5] 6.72% | [6] -13.1% | [7] 5.74%
inactive: [1] 12.8% | [3] 26.1%

CCOc1ccc2nc(C)cc(Nc3ccc(Br)cc3)c2c1
inactive: [1] 108% | [2] 110% | [3] 94.8% | [4] 76.6% | [5] 80.4% | [6] 117% | [7] 108%

COC(=O)[C@@H]1CCCN1C(=O)[C@H]1CCCN1C(=O)[C@@H](Cc1c[nH]c2ccccc12)NC(=S)Nc1cc(C(F)(F)F)cc(C(F)(F)F)c1
inactive: [1] 78.9% | [2] 31.9% | [3] 63.1% | [4] 25.3% | [5] 36.9% | [6] 20.8% | [7] 40.1%

COc1cc(/C(C#N)=C/c2nc3c(N4CCOCC4)nc(Cl)nc3n2C)cc(OC)c1OC
active: [2] -48.5% | [4] 6.74% | [5] 4.75% | [6] 7.16% | [7] 1.09%
inactive: [1] 20.7% | [3] 19.8%

O=C(Nc1ccc(N2CCNCC2)cn1)c1[nH]ncc1Nc1ncnc2sc3c(c12)CCC3
active: [2] -63.2% | [3] -76.1% | [4] -34% | [5] -75%
inactive: [1] 85.4% | [6] 33.8% | [7] 53.4%
